Structures are written as SMILES. Records with an inconclusive call do not appear. The source made the active and inactive calls. The calls were made as follows, unless noted: active = hit-call score of the fitted dose curve at least 0.9, where 1 is the maximum; inactive = score below 0.9.

Read-out in assay [1]: Interleukin-1 alpha (IL1a), IL1A (gene 3552)
The assay can be described thus: BSK_LPS_IL1a: BioMAP Diversity Plus: LPS Assay for Interleukin-1 alpha (IL1a) Biomarker Activity (AID 2283080). Conditions: primary human HUVEC with PBMC; actives raise or lower the signal. In short, it runs like this:
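Primary human HUVEC and PBMC co-culture stimulated with LPS is dosed and harvested at 24 h. Both increases and decreases in ELISA-measured IL-1a are scored relative to DMSO.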

Read-out in assay [2]: Monocyte Chemoattractant Protein-1 (MCP1), CCL2 (gene 6347)
The assay can be described thus: BSK_LPS_MCP1: BioMAP Diversity Plus: LPS Assay for Monocyte Chemoattractant Protein-1 (MCP1) Biomarker Activity (AID 2283081).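 As to AC50: secreted MCP-1 protein quantified by ELISA in culture supernatant.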 Conditions: primary human HUVEC with PBMC; actives raise or lower the signal. The gist of the method: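 Values derive from bidirectional fitting against DMSO of ELISA-measured MCP-1 in a human primary endothelial and mononuclear cell co-culture, 24 h after chemical addition under LPS activation.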

Assay [3] can be described thus: BSK_LPS_PGE2: BioMAP Diversity Plus: LPS Assay for Prostaglandin E2 (PGE2) Biomarker Activity (AID 2283082). The settings on record: primary human HUVEC with PBMC; actives raise or lower the signal. The gist of the method: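 HUVEC plus human PBMC co-culture stimulated with LPS; secreted PGE2 quantified by ELISA 24 h after chemical dosing. Activity fitted bidirectionally against DMSO baseline; parallel SRB staining (0.1% SRB after 10% TCA fixation, 560 nm) flags overt cytotoxicity.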

Read-out in assay [4]: Macrophage colony-stimulating factor (MCSF), CSF1 (gene 1435)
As to the kind of experiment: BSK_LPS_MCSF: BioMAP Diversity Plus: LPS Assay for Macrophage colony-stimulating factor (MCSF) Biomarker Activity (AID 2283083). The settings on record: primary human HUVEC with PBMC; actives raise or lower the signal. In short, it runs like this:
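Bidirectional fit versus DMSO of ELISA-measured M-CSF in co-cultured human umbilical vein endothelial cells and PBMC, sampled 24 h after dosing.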

Read-out in assay [5]: Tissue Factor, F3 (gene 2152)
As to the kind of experiment: BSK_LPS_TissueFactor: BioMAP Diversity Plus: LPS Assay for Tissue Factor Biomarker Activity (AID 2283084). The settings on record: primary human HUVEC with PBMC; actives raise or lower the signal. In short, it runs like this: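 Read-out: CD142 ELISA, 24 h. System: LPS-driven human endothelial/PBMC co-culture. Analysis: up- or down-signal fitted against DMSO.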

Read-out in assay [6]: Tumor necrosis factor (Homo sapiens) (UniProt P01375)
As to the kind of experiment: BSK_LPS_TNFa: BioMAP Diversity Plus: LPS Assay for Tumour Necrosis Factor alpha (TNFa) Biomarker Activity (AID 2283085). Conditions: primary human HUVEC with PBMC; actives raise or lower the signal. In short, it runs like this:
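Human umbilical vein endothelial cells co-cultured with PBMC and stimulated with LPS. TNFa was measured by ELISA 24 h after chemical dosing, fitted bidirectionally relative to DMSO.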

Read-out in assay [7]: Vascular cell adhesion molecule 1 (VCAM1), VCAM1 (gene 7412)
As to the kind of experiment: BSK_LPS_VCAM1: BioMAP Diversity Plus: LPS Assay for Vascular cell adhesion molecule 1 (VCAM1) Biomarker Activity (AID 2283086). Conditions: primary human HUVEC with PBMC; actives raise or lower the signal. In short, it runs like this:
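Human umbilical vein endothelial cells co-cultured with PBMC and stimulated with LPS; VCAM-1 measured by ELISA 24 h after dosing. Bidirectional curve fitting against DMSO baseline; cytotoxicity tracked in parallel by SRB total-protein staining.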

Read-out in a further assay: CD38, CD38 (gene 952)
As to the kind of experiment: BSK_SAg_CD38: BioMAP Diversity Plus: SAg Assay for CD38 Biomarker Activity (AID 2283087). Conditions: primary human HUVEC with PBMC; actives raise or lower the signal. In short, it runs like this: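 Human HUVEC plus PBMC co-culture stimulated with superantigen; CD38 measured by ELISA 24 h after chemical dosing. Fluorescence read-out, bidirectional fit against DMSO; cytotoxicity tracked in parallel by SRB and Alamar Blue.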

Read-out in another assay: CD40, CD40 (gene 958)
The assay can be described thus: BSK_SAg_CD40: BioMAP Diversity Plus: SAg Assay for CD40 Biomarker Activity (AID 2283088). The settings on record: primary human HUVEC with PBMC; actives raise or lower the signal. In short, it runs like this:
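Endpoint derived by fitting increases or decreases versus DMSO controls. CD40 is detected by fluorescence ELISA in a human vascular co-culture of endothelium and PBMC at 24 h.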

Read-out in a further assay: CD69, CD69 (gene 969)
As to the kind of experiment: BSK_SAg_CD69: BioMAP Diversity Plus: SAg Assay for CD69 Biomarker Activity (AID 2283089).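 As to AC50: cell surface CD69 protein quantified by ELISA with fluorescence detection.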 The settings on record: primary human HUVEC with PBMC; actives raise or lower the signal. The gist of the method: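 ELISA, fluorescence read-out: CD69 on human umbilical vein endothelial cell + PBMC co-culture, 24 h post-dosing. Gain or loss of signal fitted bidirectionally against DMSO baseline.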

Read-out in assay [8]: Monocyte Chemoattractant Protein-1 (MCP1), CCL2 (gene 6347)
The assay can be described thus: BSK_SAg_MCP1: BioMAP Diversity Plus: SAg Assay for Monocyte Chemoattractant Protein-1 (MCP1) Biomarker Activity (AID 2283090). The settings on record: primary human HUVEC with PBMC; actives raise or lower the signal. The gist of the method: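 MCP-1 levels in the endothelial–PBMC SAg co-culture were quantified by ELISA at 24 h post-dosing; both increases and decreases versus DMSO scored. Cytotoxicity monitored by SRB total protein in parallel cultures.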

Read-out in assay [9]: E-selectin (Homo sapiens) (UniProt P16581)
The assay can be described thus: BSK_SAg_Eselectin: BioMAP Diversity Plus: SAg Assay for Eselectin Biomarker Activity (AID 2283091). The settings on record: primary human HUVEC with PBMC; actives raise or lower the signal. The gist of the method: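 Endpoint values derive from bidirectional fitting relative to DMSO, using ELISA-measured E-selectin in a human vascular co-culture (umbilical vein endothelium plus PBMC) sampled 24 h after dosing.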

Read-out in assay [10]: Monokine induced gamma interferon (MIG), CXCL9 (gene 4283)
As to the kind of experiment: BSK_SAg_MIG: BioMAP Diversity Plus: SAg Assay for Monokine induced gamma interferon (MIG) Biomarker Activity (AID 2283092). The settings on record: primary human HUVEC with PBMC; actives raise or lower the signal. In short, it runs like this:
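ELISA readout of MIG/CXCL9; primary human umbilical vein endothelial cells co-cultured with peripheral blood mononuclear cells; 24 h post-dose; gain/loss fit vs DMSO baseline.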

Assay [11] can be described thus: BSK_SAg_PBMCCytotoxicity: PBMC Cytotoxicity Assessment in the BioMAP Diversity Plus: SAg Assay (AID 2283093).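 Also: PBMC viability measured as Alamar Blue reduction fluorescence at 546/580 nm; fitted both ways against DMSO so a hit may be loss or gain of signal.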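 As to AC50: PBMC superantigen activated with SEB plus TSST-1 one hour after compound addition.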 The settings on record: primary human HUVEC with PBMC. In short, it runs like this: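 Human umbilical vein endothelial cells co-cultured with PBMC; PBMC (75,000/well) pre-treated with compound 1 h, then activated with SEB and TSST-1 (20 ng/mL final each) for 90 h. Alamar Blue added 6 h, fluorescence 546/580 nm; bidirectional fit versus DMSO.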

Read-out in assay [12]: Interleukin-8 (IL8), CXCL8 (gene 3576)
As to the kind of experiment: BSK_SAg_IL8: BioMAP Diversity Plus: SAg Assay for Interleukin-8 (IL8) Biomarker Activity (AID 2283094). Conditions: primary human HUVEC with PBMC; actives raise or lower the signal. In short, it runs like this: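 Human umbilical vein endothelial cells co-cultured with PBMC, stimulated with superantigen; IL-8 measured by ELISA 24 h after chemical dosing. Bidirectional fitting versus DMSO; SRB staining in parallel cultures tracks cytotoxicity.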

The nature of assay [13]: BSK_SAg_Proliferation: Cell Proliferation Assessment in the BioMAP Diversity Plus: SAg Assay (AID 2283095). Conditions: primary human HUVEC with PBMC. In short, it runs like this: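 Human umbilical vein endothelial cells co-cultured with PBMC; sulforhodamine B total-protein staining (0.1% SRB after 10% TCA fixation, absorbance 560 nm) at 96 h in sub-confluent culture. Fitted bidirectionally against DMSO.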

Assay [14] is described as follows: BSK_SAg_SRB: Viability Assessment in the BioMAP Diversity Plus: SAg Assay (AID 2283096).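 Also: cells read one day after compound addition; hits may be either gain or loss of signal compared with DMSO.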 The settings on record: primary human HUVEC with PBMC. In short, it runs like this:
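Endothelial/PBMC primary human co-culture; compound 24 h; fix 10% TCA, stain 0.1% SRB, A560; protein content as cytotoxicity proxy; bidirectional curve fit, DMSO = baseline.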

In assay [15] the target is human CYP2C9, CYP2C9 (gene 1559) (UniProt P11712). As to the kind of experiment: NVS_ADME_hCYP2C9: NovaScreen (NVS) CYP450-related Enzyme Activity (ADME) Assay for human CYP2C9 (AID 2283108; active = hit-call score of the fitted dose curve at least 0.9, where 1 is the maximum). In short, it runs like this: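 Cell-free assay of recombinant human CYP2C9 produced in Sf9 cells, with enzyme activity read by fluorescence intensity 0.75 h after compound addition. Loss of signal versus an acetonitrile negative control indicates inhibition. Primary screen used 10 uM in duplicate; actives were retested in concentration series.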
Chain of human CYP2C9, CYP2C9 (gene 1559) (P11712 whole entry, looked up): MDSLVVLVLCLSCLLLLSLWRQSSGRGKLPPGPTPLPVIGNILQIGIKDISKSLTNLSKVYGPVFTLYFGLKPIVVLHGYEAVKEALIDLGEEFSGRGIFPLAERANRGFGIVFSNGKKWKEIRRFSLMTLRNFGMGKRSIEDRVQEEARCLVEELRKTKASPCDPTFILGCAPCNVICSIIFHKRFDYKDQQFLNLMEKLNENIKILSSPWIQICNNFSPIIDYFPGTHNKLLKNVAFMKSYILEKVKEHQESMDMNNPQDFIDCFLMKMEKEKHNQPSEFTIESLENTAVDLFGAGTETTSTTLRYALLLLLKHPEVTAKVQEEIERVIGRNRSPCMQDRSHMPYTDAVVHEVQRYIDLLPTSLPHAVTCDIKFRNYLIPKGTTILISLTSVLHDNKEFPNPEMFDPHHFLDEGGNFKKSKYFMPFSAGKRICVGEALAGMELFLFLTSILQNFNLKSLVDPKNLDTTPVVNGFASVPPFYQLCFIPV

Chain of Tumor necrosis factor (Homo sapiens) (P01375 whole entry, looked up): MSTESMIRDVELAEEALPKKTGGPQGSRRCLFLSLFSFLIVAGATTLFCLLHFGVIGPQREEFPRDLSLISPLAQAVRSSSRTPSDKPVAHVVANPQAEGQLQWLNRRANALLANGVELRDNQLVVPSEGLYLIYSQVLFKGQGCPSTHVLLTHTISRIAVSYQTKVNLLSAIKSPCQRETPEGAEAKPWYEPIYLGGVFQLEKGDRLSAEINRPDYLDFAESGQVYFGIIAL
Chain of E-selectin (Homo sapiens) (P16581 whole entry, looked up): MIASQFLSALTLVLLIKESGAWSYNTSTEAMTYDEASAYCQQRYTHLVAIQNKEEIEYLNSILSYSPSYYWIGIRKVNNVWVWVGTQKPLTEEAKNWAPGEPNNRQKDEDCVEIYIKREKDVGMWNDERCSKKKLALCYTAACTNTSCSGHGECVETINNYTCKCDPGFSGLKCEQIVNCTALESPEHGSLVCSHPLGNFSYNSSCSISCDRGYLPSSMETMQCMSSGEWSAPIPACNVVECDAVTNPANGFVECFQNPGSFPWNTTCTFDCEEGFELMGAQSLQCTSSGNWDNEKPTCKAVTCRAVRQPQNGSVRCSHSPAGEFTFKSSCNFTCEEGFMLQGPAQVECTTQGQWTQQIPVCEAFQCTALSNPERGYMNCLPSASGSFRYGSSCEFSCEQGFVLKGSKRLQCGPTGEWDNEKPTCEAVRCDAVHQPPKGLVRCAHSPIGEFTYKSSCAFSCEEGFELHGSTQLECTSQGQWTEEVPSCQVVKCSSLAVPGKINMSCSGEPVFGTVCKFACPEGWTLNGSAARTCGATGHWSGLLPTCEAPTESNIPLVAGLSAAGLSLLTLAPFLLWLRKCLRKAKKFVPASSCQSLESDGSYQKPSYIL

Regarding `O=P(O)(O)OCCC(F)(F)C(F)(F)C(F)(F)C(F)(F)C(F)(F)C(F)(F)F`, the result in assay [1], in assay [2], in [3], in [4], in [5] and in [6] was inactive. Moreover, the outcome in assay [7] is “inactive”; with CD38, CD38 (gene 952), “inactive”; with CD40, CD40 (gene 958), “inactive”; in the assay with CD69, CD69 (gene 969), “inactive”; in [8] it was “inactive”; in assay [9] it was “inactive”. Further, the result in assay [10], in assay [11], in assay [12], in assay [13] and in assay [14] was inactive.

For the compound `CCc1ccc(C(c2ccc(CC)cc2)C(Cl)Cl)cc1`, the AC50 was 20 µM (active) in [1]; 31.4 µM (active) in [2]; 0.158 µM (active) in assay [3]; 20 µM (active) in assay [4]; 29.9 µM (active) in assay [6]; 27.2 µM (active) in assay [7]. In addition, the AC50 in the assay with CD38, CD38 (gene 952) was 27.7 µM (active); with CD40, CD40 (gene 958), 28.9 µM (active); in the assay with CD69, CD69 (gene 969), 15.1 µM (active); in [8] it was 31.8 µM (active); in assay [9], 26 µM (active); in assay [10], 33.6 µM (active). For the same compound, the results for the AC50 in [11], in assay [13] and in assay [14] were 14.5 µM (active), 8.44 µM (active) and 29.1 µM (active), respectively. Moreover, the outcome in assay [5] and in assay [12] was inactive.

As for `O=C(O)C(F)(OC(F)(F)C(F)(OC(F)(F)C(F)(F)C(F)(F)F)C(F)(F)F)C(F)(F)F` (stereo not given), the result in assay [1], in [2], in assay [3], in assay [4], in assay [5] and in assay [6] was inactive. For the same compound, the outcome in assay [7] is “inactive”; with CD38, CD38 (gene 952), “inactive”; with CD40, CD40 (gene 958), “inactive”; with CD69, CD69 (gene 969), “inactive”; in assay [8] it was “inactive”; in [9], “inactive”. For the same compound, the outcome in assay [10], in assay [11], in [12], in [13] and in assay [14] was inactive.

On to `COC(=O)CCC(F)(F)C(F)(F)C(F)(F)C(F)(F)F`, for which the outcome in [1], in [2], in [3], in assay [4], in assay [5] and in [6] was inactive. In addition, the outcome in assay [7] is “inactive”; in the assay with CD38, CD38 (gene 952), “inactive”; with CD40, CD40 (gene 958), “inactive”; with CD69, CD69 (gene 969), “inactive”; in [8], “inactive”; in [9], “inactive”. In addition, the result in assay [10], in [11], in [12], in assay [13] and in [14] was inactive.

As for `CO[Si](OC)(c1ccccc1)c1ccccc1`, the result in assay [1], in assay [2], in assay [3], in assay [4], in assay [5] and in [6] was inactive. In addition, the outcome in [7] was “inactive”; with CD38, CD38 (gene 952), “inactive”; with CD40, CD40 (gene 958), “inactive”; with CD69, CD69 (gene 969), “inactive”; in assay [8] it was “inactive”; in assay [9], “inactive”. For the same compound, the outcome in assay [10], in assay [12] and in [14] was inactive. Besides, the AC50 in assay [11] was 33.8 µM (active); in [13], 20 µM (active).

Regarding `CCCCOCCOCCOC(=O)CCCCC(=O)OCCOCCOCCCC`, the result in assay [1], in assay [2], in [3], in [4], in assay [5] and in assay [7] was inactive. Besides, the outcome with CD38, CD38 (gene 952) is “inactive”; in the assay with CD40, CD40 (gene 958), “inactive”; with CD69, CD69 (gene 969) it was “inactive”; in [8] it was “inactive”; in assay [9] it was “inactive”; in assay [10], “inactive”. The outcome in assay [11], in assay [12], in [13] and in [14] was inactive. Besides, the AC50 was 5.67 µM (active) in [6] and 3.07 µM (active) in assay [15].

For `O=C(O)C(F)(F)C(F)(F)C(F)F`, the outcome in assay [1], in assay [2], in [3], in assay [4], in assay [5] and in assay [6] was inactive. In addition, the outcome in assay [7] was “inactive”; with CD38, CD38 (gene 952) it was “inactive”; with CD40, CD40 (gene 958), “inactive”; with CD69, CD69 (gene 969), “inactive”; in assay [8], “inactive”; in assay [9], “inactive”. Besides, the result in [10], in [11], in assay [12], in assay [13] and in assay [14] was inactive.
